Assay [1] in a line: UKN5_HCS_SBAD2_cell_viability: Viability Assessment in the University of Konstanz (UKN) Leist Lab Neurite Outgrowth Assay in human iPSC-derived immature Dorsal Root Ganglia Neurons (UKN5) (AID 2284056). In short, it runs like this:
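iPSC-derived immature peripheral neurons (SBAD2) seeded on Matrigel with CHIR99021, SU5402 and DAPT, dosed 1 h later for 24 h. Viability from Hoechst H-33342 and calcein-AM live staining, high-content imaging; bidirectional fit versus DMSO.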

Assay [2] in a line: UKN5_HCS_SBAD2_neurite_outgrowth: University of Konstanz (UKN) Leist Lab Neurite Outgrowth Assay in human iPSC-derived immature Dorsal Root Ganglia Neurons (UKN5) (AID 2284070). Particulars: actives raise or lower the signal. The essentials: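 Thaw, seed on Matrigel (100.000 cells/cm2), dose 1 h later; at 23 h live-stain with H-33342 and calcein-AM for 60 min; image at 24 h. Neurite area fitted bidirectionally vs DMSO.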

Results on two compounds are retold here after PubChem BioAssay (EPA / NIEHS).

A word on the AC50: it is the midpoint of the concentration-response curve, whichever way the signal moves.

Molecules are shown by their SMILES. Activity calls are given as the source filed them. Rule for the calls: active = hit-call score of the fitted dose curve at least 0.9, where 1 is the maximum; inactive = score below 0.9.

For `S=C(S)NCCNC(=S)S.[Mn+2].[S-]C([S-])=NCCN=C([S-])[S-].[Zn+2]`, the compound was called inactive in assay [1]. Moreover, the AC50 in assay [2] is 15 µM (active).

For the compound `S=C([S-])NCCNC(=S)[S-].[Mn+2]`, the AC50 in assay [1] was 7.5 µM (active); in assay [2] it was 4.28 µM (active).
